Screening results (PubChem)
Shown are actives, neighbours in structure and some others; about 2.1% of the full set was active somewhere.
CF NFkB block: inhibitors of PAF-induced NF-kB signaling, primary screen, cell-based, GFP fluorescence, uHTS. 360,000 tested, 0.86% active. inhibition, % at 5 µM. KKLEB NF-kB-GFP reporter, GFP fluorescence overnight;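 active = at least 50% inhibition at 5 µM, scaled per plate between neutral and stimulator controls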;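 note: PAF is a Pseudomonas aeruginosa culture filtrate used as stimulus; plate controls were PAF-stimulated DMSO wells for no effect and unstimulated DMSO wells for full effect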
PAX8 reporter: inhibitors of PAX8-driven TPO luciferase reporter, primary screen, RMG-I cells, single concentration; SteadyGlo, 24 h; inhibition, % at 12.6 µM; 360,000 tested, 1.2% active; AID 652154, 2013;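 active = mean replicate inhibition at least 60% with every replicate also reaching 60%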;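 note: luciferase light reporting Pax8 driven TPO promoter activity; plate controls were median of neutral control wells for no effect and mitoxantrone controls for full effect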
EWS-Fli inh: EWS/Fli-driven NR0B1 reporter inhibitors, primary screen, A673 cells, NR0B1 luciferase, luminescence, MLPCN library; viability-normalised; inhibition, % at 12.6 µM; 350,000 tested, 0.67% active; AID 651661, 2012;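 active = mean inhibition of at least 50% after viability correction, with every replicate also passing that limit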;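 note: firefly luciferase signal divided by Alamar Blue viability fluorescence both relative to DMSO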
KKLEB tox: cytotoxicity in KKLEB CF airway cells, primary screen, cytotoxicity control for CF NF-kB inhibitor project, cell-based, uHTS, fluorescence assay plates. KKLEB CF airway cells viability, ATPlite luminescence, overnight; active compounds read low; cells stimulated with P. aeruginosa culture filtrate. activity change (cytotoxicity), % at 5 µM. 360,000 tested, 0.36% active. AID 602141, 2011;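 active = corrected activity change at or below -50% at 5 µM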
HIF-2a block: HIF-2a reporter inhibitors, primary screen, luminescence, 786-0 RCC cells; 786-0 RCC cells HIF-2a reporter, luciferase luminescence, overnight; AID 624352, 2012; inhibition, % at 18.8 µM; 360,000 tested, 0.72% active;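 active = inhibition of the luminescence signal of 40% or more relative to plate controls, in a single-dose primary screen at 18.75 µM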
Mdm2 MdmX conf: retested Mdm2-MdmX interaction blockers, confirmation, cell-based, luminescence, single concentration, set 2 | SaOS-2 split-luciferase Mdm2/MdmX complementation | AID 504601, 2011 | shares compounds with HIF-2a block | inhibition, % at 8 µM | 740 tested, 99% active;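 active = mean inhibition of the luminescence signal across two replicates at or above 26 percent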
Target sequence (O15151 whole entry, looked up): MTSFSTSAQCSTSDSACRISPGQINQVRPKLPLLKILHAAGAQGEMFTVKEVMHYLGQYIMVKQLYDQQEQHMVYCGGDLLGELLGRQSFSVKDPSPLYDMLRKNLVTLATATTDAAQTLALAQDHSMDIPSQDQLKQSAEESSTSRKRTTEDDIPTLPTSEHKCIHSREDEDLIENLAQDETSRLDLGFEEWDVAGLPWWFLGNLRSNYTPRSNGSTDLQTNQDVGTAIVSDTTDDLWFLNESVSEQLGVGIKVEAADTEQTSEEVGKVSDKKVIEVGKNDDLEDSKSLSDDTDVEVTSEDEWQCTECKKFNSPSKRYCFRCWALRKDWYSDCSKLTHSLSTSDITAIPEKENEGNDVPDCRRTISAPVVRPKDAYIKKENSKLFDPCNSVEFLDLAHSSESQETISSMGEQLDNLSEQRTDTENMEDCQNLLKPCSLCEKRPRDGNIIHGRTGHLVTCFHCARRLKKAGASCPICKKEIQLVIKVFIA
Target sequence (Q00987 whole entry, looked up): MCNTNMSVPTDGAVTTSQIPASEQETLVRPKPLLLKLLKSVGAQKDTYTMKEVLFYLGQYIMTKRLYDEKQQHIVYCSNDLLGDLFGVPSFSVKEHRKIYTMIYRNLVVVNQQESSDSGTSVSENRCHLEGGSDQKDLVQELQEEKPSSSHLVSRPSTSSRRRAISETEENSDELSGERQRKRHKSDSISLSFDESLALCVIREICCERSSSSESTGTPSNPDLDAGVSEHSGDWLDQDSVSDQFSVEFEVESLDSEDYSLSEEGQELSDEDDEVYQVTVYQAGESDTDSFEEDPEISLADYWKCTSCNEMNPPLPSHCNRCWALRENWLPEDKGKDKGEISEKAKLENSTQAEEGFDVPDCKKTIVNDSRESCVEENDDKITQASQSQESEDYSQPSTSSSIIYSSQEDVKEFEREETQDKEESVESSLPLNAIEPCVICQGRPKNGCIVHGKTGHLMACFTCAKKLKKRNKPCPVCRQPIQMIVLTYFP
HIF-2a inh conf: HIF-2a reporter inhibitor retest, confirmation, luminescence, 786-0 RCC cells; AID 651580, 2012; inhibition, % at 18.8 µM; 1,800 tested, 56% active; shares compounds with HIF-2a block; HIF-2a luciferase reporter luminescence, overnight;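 active = mean inhibition across four replicates of at least 40 percent at the single tested concentration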
HIF-1a counter: HIF-1a luciferase reporter signal reduction – MiaPaCa-2 cells, single concentration, counter-screen for HIF-2a inhibitor project, confirmation; shares compounds with HIF-2a block; MiaPaCa-2 HIF-1a luciferase reporter, desferoxamine, overnight; inhibition, % at 18.8 µM; 1,800 tested, 72% active; AID 651589, 2012;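 active = mean inhibition of the reporter signal across four replicates at the single tested dose of 50% or more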
Starred values were filed as active, the others as inactive.

What do the screens show for `Cc1cc(C)c2cc3c(N)c(C(=O)N4CCOCC4)sc3nc2c1`?
CF NFkB block: 4; PAX8 reporter: -120; EWS-Fli inh: -88; KKLEB tox: 7; HIF-2a block: -13

How did COc1ccccc1CCNC(=O)C1CCN(c2nnc(C)c3c(C)n(-c4ccc(C)cc4)nc23)CC1 do in these assays?
CF NFkB block: -20; PAX8 reporter: 51; EWS-Fli inh: 45; KKLEB tox: -35; HIF-2a block: 40*; HIF-2a inh conf: 27; HIF-1a counter: 82*

What do the screens show for `CC1(C)CC(=O)C2=C(C1)NC1=C(C(=O)c3ccccc31)C2c1ccc(O)cc1` (stereo not given)?
CF NFkB block: 3; PAX8 reporter: -2; KKLEB tox: -8; HIF-2a block: 44*; HIF-2a inh conf: 20; HIF-1a counter: 40

How did CC(Oc1ccccc1)C(=O)Nc1nc2c(s1)C(=O)CC(C)(C)C2 (stereo not given) do in these assays?
CF NFkB block: -26; KKLEB tox: 11; HIF-2a block: -8

What do the screens show for `Cc1cc(N/N=C/c2ccc(O)cc2O)nc(N2CCOCC2)n1`?
CF NFkB block: 19; PAX8 reporter: -18; EWS-Fli inh: -10; KKLEB tox: -3; HIF-2a block: -48

How did Cc1ccc(NC(=O)c2cc(N3C(=O)C=CC3=O)ccc2N2CCOCC2)cc1Cl do in these assays?
CF NFkB block: 30; PAX8 reporter: 52; EWS-Fli inh: 15; KKLEB tox: -9; HIF-2a block: 48*; HIF-2a inh conf: 68*; HIF-1a counter: 31

Results for C[C@@H]1CCCCO[C@@H](CN(C)Cc2ccc(C(F)(F)F)cc2)[C@@H](C)CN([C@@H](C)CO)C(=O)c2cc(NC(=O)c3ccccc3)ccc2O1 ?
PAX8 reporter: 12; EWS-Fli inh: -5

How did Cc1ccc(C2CC(c3cccs3)=NN2C(=O)CCl)cc1 (stereo not given) do in these assays?
CF NFkB block: 77*; PAX8 reporter: -17; EWS-Fli inh: 65*; KKLEB tox: -61*; HIF-2a block: -127; Mdm2 MdmX conf: 102*

What do the screens show for `O=C(CN1CCN(Cc2ccccc2)CC1)Nc1ccc([N+](=O)[O-])cc1C(=O)Nc1ccccc1F`?
CF NFkB block: 18; PAX8 reporter: 24; KKLEB tox: -29; HIF-2a block: 27

Results for CC(=O)N[C@H]1CC[C@@H](CCNC(=O)C2CCCCC2)O[C@H]1CO ?
EWS-Fli inh: -6

How did CN(C)S(=O)(=O)Oc1ccsc1C(=O)Nc1ccc(Cl)c(Cl)c1 do in these assays?
CF NFkB block: 12; KKLEB tox: -4; HIF-2a block: -23

What do the screens show for `COc1cc(NS(C)(=O)=O)ccc1Nc1c2ccccc2nc2ccccc12`?
CF NFkB block: -119; PAX8 reporter: 71*; EWS-Fli inh: 58*; KKLEB tox: 10; HIF-2a block: 55*; Mdm2 MdmX conf: 98*

How did O=C1c2ccccc2C(=O)N1C1CCCCC1 do in these assays?
CF NFkB block: 6; PAX8 reporter: -17; EWS-Fli inh: 5; KKLEB tox: -4; HIF-2a block: 5

Results for Clc1cccc(CN2CCc3c([nH]c4ccccc34)C2)c1 ?
CF NFkB block: -10; PAX8 reporter: -6; EWS-Fli inh: 25; KKLEB tox: -26; HIF-2a block: 28

What do the screens show for `COc1ccc(-n2nc3c(N4CCC(C(=O)NCc5cccc(C)c5)CC4)nnc(C)c3c2C)cc1`?
CF NFkB block: -23; PAX8 reporter: 102*; KKLEB tox: -28; HIF-2a block: 67*; HIF-2a inh conf: 76*; HIF-1a counter: 80*

What do the screens show for `CC(C)C[C@@H](CN1CCC[C@@H]1CN1C(=S)NC[C@@H]1Cc1ccccc1)N1C[C@H](Cc2ccc(O)cc2)N(CC2CCCCC2)C1=S`?
CF NFkB block: 23; PAX8 reporter: 3; EWS-Fli inh: -4; KKLEB tox: -10; HIF-2a block: -1

What do the screens show for `COc1cccc2c1C(CO)N1C(C#N)C3CC(C(=O)O)C(C1C2)N3C` (stereo not given)?
CF NFkB block: 96*; EWS-Fli inh: 24; KKLEB tox: -52*; HIF-2a block: 42*; Mdm2 MdmX conf: 103*; HIF-2a inh conf: 8; HIF-1a counter: 106*

Results for CCNC(=O)[C@@H]1[C@@H](CO)[C@@H]2Cn3c(cccc3=O)[C@H]1N2C(=O)c1ccc(F)cc1 ?
PAX8 reporter: -10

What do the screens show for `C[C@@H]1CN([C@@H](C)CO)C(=O)c2cc(NS(=O)(=O)c3ccc(F)cc3)ccc2O[C@@H](C)CCCCO[C@@H]1CN(C)S(=O)(=O)c1ccc(Cl)cc1`?
PAX8 reporter: 46; EWS-Fli inh: -3

Results for CCOc1ccc(CNC(=O)C2CCN(c3nnc(C)c4c(C)n(-c5ccc(C)cc5)nc34)CC2)cc1 ?
CF NFkB block: -58; PAX8 reporter: -7; KKLEB tox: -2; HIF-2a block: 69*; HIF-2a inh conf: 8; HIF-1a counter: 32

Results for C/C(=N\Nc1cccc2cccnc12)c1ccccc1O ?
CF NFkB block: -3; PAX8 reporter: -59; EWS-Fli inh: -11; KKLEB tox: -27; HIF-2a block: -245

What do the screens show for `C=C(CN(C)C)C(=O)c1ccc(OC2OC(COC(C)=O)C(OC(C)=O)C(OC(C)=O)C2OC(C)=O)cc1` (stereo not given)?
CF NFkB block: 60*; PAX8 reporter: 83*; EWS-Fli inh: 40; KKLEB tox: -28; HIF-2a block: 89*; HIF-2a inh conf: 96*; HIF-1a counter: 105*

What do the screens show for `O=C(CN(c1ccc(Br)cc1)S(=O)(=O)c1ccc(Cl)c([N+](=O)[O-])c1)NCC1CCCO1` (stereo not given)?
CF NFkB block: 48; PAX8 reporter: 44; EWS-Fli inh: 44; KKLEB tox: -13; HIF-2a block: 86*; HIF-2a inh conf: 32; HIF-1a counter: 103*

What do the screens show for `CC[C@]1(c2ccccc2C)ON(c2ccccc2C(F)(F)F)C1=O`?
CF NFkB block: 23; PAX8 reporter: 6; EWS-Fli inh: 0; KKLEB tox: 14; HIF-2a block: 12

What do the screens show for `C[C@@H]1CN([C@H](C)CO)C(=O)c2cc(-c3ccccc3F)cnc2O[C@H]1CN(C)C(=O)C1CCC1`?
EWS-Fli inh: -4

Results for Cc1cc2c(cc1C)CSC(c1c(O)ccc3ccccc13)SC2 ?
CF NFkB block: 41; PAX8 reporter: 49; KKLEB tox: -9; HIF-2a block: 79*; HIF-2a inh conf: 6; HIF-1a counter: 99*
